Measurements taken from PubChem BioAssay AID1159580 (chemical genetic matrix, 2015).
The whole screen tested about 5,500 compounds, of which about 2,000 (36%) were called active. About 18% were inconclusive and are not listed. No stated cut-off is given here; in the data, active means normalized growth mostly below about 0.91 (no sharp cut-off); inconclusive means no clear call, values can overlap the other calls; inactive means mostly above about 0.92. Some of the results follow.

Assay: chemical genetic growth profiling, strain panel (AID 1159580);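 further: tested at 20 µM; growth read once vehicle control cultures reached saturation at 30 °C; 1 = growth at the plate median or of vehicle wells; lower values mean less growth of the strain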
Settings: S. cerevisiae deletion strains, growth OD
[1] = locus YHR030C, strain SLT2, hits give low values
[2] = locus YJL095W, strain BCK1, hits give low values

Measured: normalized growth

COc1ccc2c(=O)c(-c3ccc(O)cc3)coc2c1
inactive: [1] 0.966 | locus YHR079C, strain IRE1, hits give low values 0.939 | [2] 0.962 | locus YJR066W, strain TOR1, hits give low values 0.918 | locus YLR113W, strain HOG1, hits give low values 0.955 | locus YNL183C, strain NPR1, hits give low values 0.918 | locus YOR231W, strain MKK1, hits give low values 0.942 | locus YPL256C, strain CLN2, hits give low values 0.925

COc1ccccc1-c1coc2cc(O)ccc2c1=O
inactive: locus YBR021W, strain FUR4, hits give low values 0.987 | locus YBR229C, strain ROT2, hits give low values 1.01 | locus YCL029C, strain bik1, hits give low values 1 | locus YDL035C, strain GPR1, hits give low values 0.983 | locus YDL074C, strain BRE1, hits give low values 1.02 | locus YDL101C, strain DUN1, hits give low values 0.995 | locus YDL134C, strain PPH21, hits give low values 0.963 | locus YDL185W, strain tfp1, hits give low values 0.999 | locus YDL192W, strain arf1, hits give low values 1 | locus YDR101C, strain arx1, hits give low values 0.996 | locus YDR162C, strain NBP2, hits give low values 0.986 | locus YDR318W, strain mcm21, hits give low values 1.01 | locus YDR388W, hits give low values 1.03 | locus YDR502C, strain sam2, hits give low values 1.02 | locus YEL061C, strain CIN8, hits give low values 1.02 | locus YER110C, hits give low values 1.02 | locus YER155C, strain BEM2, hits give low values 1.02 | locus YER167W, strain BCK2, hits give low values 1.03 | locus YGL078C, strain dbp3, hits give low values 1 | locus YGL086W, strain mad1, hits give low values 1.01 | locus YGL248W, strain PDE1, hits give low values 1.01 | locus YGR078C, strain PAC10, hits give low values 0.995 | locus YGR135W, strain pre9, hits give low values 0.999 | locus YGR252W, strain gcn5, hits give low values 0.88 | [1] 1.02 | locus YHR079C, strain IRE1 (second series), hits give low values 1.02 | locus YHR094C, strain hxt1, hits give low values 1.02 | locus YHR129C, strain ARP1, hits give low values 1.03 | locus YHR200W, strain rpn10, hits give low values 1.03 | locus YIL066C, strain RNR3, hits give low values 1.01 | locus YIL073C, strain SPO22, hits give low values 1.05 | locus YIL125W, strain kgd1, hits give low values 1.02 | locus YIR030C, strain dcg1, hits give low values 1.01 | [2] 1.04 | locus YJL134W, strain LCB3, hits give low values 1.02 | locus YJL168C, strain set2, hits give low values 1.02 | locus YJL187C, strain SWE1 (second series), hits give low values 0.998 | locus YJR043C, strain POL32, hits give low values 0.971 | locus YKL009W, strain mrt4, hits give low values 0.993 | locus YKL068W, hits give low values 1 | locus YKL085W, strain MDH1 (second series), hits give low values 1 | locus YKL085W, strain MDH1, hits give low values 1 | locus YKL190W, strain CNB1, hits give low values 1.02 | locus YKR001C, strain vps1, hits give low values 0.979 | locus YLR039C, strain RIC1, hits give low values 1.03 | locus YLR058C, strain SHM2, hits give low values 1.01 | locus YLR102C, strain apc9, hits give low values 1.01 | locus YLR262C, strain YPT6, hits give low values 0.991 | locus YLR268W, strain sec22, hits give low values 0.997 | locus YLR330W, strain CHS5, hits give low values 1.03 | locus YLR342W, strain FKS1 (second series), hits give low values 0.992 | locus YLR371W, strain rom2, hits give low values 1.02 | locus YLR418C, strain cdc73, hits give low values 0.969 | locus YML016C, strain PPZ1, hits give low values 1.04 | locus YML032C, strain rad52, hits give low values 1.02 | locus YML124C, strain tub3, hits give low values 1.01 | locus YMR078C, strain ctf18, hits give low values 1.01 | locus YMR223W, strain ubp8, hits give low values 0.999 | locus YMR263W, strain SAP30, hits give low values 1 | locus YMR307W, strain GAS1, hits give low values 0.909 | locus YNL067W, strain RPL9B, hits give low values 0.987 | locus YNL233W, strain BNI4, hits give low values 1.02 | locus YNL250W, strain rad50, hits give low values 1.02 | locus YNL271C, strain bni1, hits give low values 1.02 | locus YNL298W, strain CLA4, hits give low values 1 | locus YNL307C, strain MCK1, hits give low values 1.02 | locus YNR052C, strain pop2, hits give low values 1.01 | locus YOL006C, strain TOP1, hits give low values 1.08 | locus YOL012C, strain htz1 1.12 | locus YOL147C, strain pex11, hits give low values 1.01 | locus YOR061W, strain CKA2, hits give low values 1.01 | locus YOR069W, strain VPS5, hits give low values 1.02 | locus YOR136W, strain idh2, hits give low values 1.03 | locus YOR144C, strain elg1, hits give low values 0.999 | locus YOR184W, strain ser1, hits give low values 0.981 | locus YOR316C, strain cot1, hits give low values 1.03 | locus YPL055C, strain LGE1, hits give low values 1 | locus YPL241C, strain CIN2, hits give low values 0.996 | locus YPR119W, strain clb2, hits give low values 1 | locus YPR141C, strain kar3, hits give low values 1.01 | locus YPR163C, strain tif3, hits give low values 1.02 | locus YPR167C, strain met16, hits give low values 1.01 | strain wtn01, hits give low values 0.986
